Rows were chosen to be rich in hits. Some 3.6% of all compounds tested hit in one or more screens of this group.
Anthrax LF inh2 = anthrax lethal factor protease inhibition; P15917; multiplex microsphere protease cleavage assay, LF; inhibition, % at 10 µM; 0.12% of 360,000 active; AID 588501; further: plate controls were buffer without enzyme for full effect and enzyme alone for no effect
Target sequence (P15917 whole entry, looked up): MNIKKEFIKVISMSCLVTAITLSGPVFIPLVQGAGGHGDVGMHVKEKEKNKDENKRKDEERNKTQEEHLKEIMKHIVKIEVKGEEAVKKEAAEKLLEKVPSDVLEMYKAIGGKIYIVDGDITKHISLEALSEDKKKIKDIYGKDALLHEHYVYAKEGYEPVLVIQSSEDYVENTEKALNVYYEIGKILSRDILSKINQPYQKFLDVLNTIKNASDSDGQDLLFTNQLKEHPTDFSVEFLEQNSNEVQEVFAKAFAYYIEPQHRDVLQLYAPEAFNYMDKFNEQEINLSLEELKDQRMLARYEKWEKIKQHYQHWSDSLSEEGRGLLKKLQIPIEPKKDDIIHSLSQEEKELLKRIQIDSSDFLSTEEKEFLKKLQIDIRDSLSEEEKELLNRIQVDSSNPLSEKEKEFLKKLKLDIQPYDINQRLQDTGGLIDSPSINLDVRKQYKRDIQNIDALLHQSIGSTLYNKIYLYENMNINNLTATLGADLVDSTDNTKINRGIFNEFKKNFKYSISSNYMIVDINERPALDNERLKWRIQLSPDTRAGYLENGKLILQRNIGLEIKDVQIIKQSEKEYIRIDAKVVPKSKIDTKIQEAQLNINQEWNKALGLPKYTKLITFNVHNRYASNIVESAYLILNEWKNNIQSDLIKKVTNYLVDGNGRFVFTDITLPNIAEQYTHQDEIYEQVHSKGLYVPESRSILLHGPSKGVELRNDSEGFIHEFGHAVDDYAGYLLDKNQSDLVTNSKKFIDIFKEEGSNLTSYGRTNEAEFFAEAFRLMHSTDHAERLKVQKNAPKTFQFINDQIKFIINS
Autofluor counter = counter-screen for toxin protease inhibitors: compound fluorescence. compound autofluorescence counterscreen, microsphere flow cytometry; stronger effect = higher value. fluorescence intensity (no concentration beside the values). 3.1% of 360,000 active. AID 624483; in the data active means fluorescence intensity above about 16000; inconclusive means no clear call, values can overlap the other calls
BoNT A protease = blocks Botulinum neurotoxin A light chain protease; multiplex microsphere protease substrate cleavage, flow cytometry; inhibition, % at 10 µM; 0.17% of 360,000 active; AID 588499; further: plate controls were buffer without enzyme for full effect and enzyme alone for no effect
BoNT-F LC inh = BoNT F light chain protease inhibition; Multiplex microsphere protease cleavage assay, flow cytometry; inhibition, % at 10 µM; 0.22% of 360,000 active; in the data active means inhibition above about 35%, passing the limit was not always enough; inconclusive means no clear call, values can overlap the other calls; further: plate controls were buffer without enzyme for full effect and enzyme alone for no effect
MazEF act = increases E. coli MazEF RNase cleavage of RNA; P0AE70; FAM/BHQ RNA-DNA oligo cleavage fluorescence, 5 h; activation, % at 20 µM; 0.32% of 350,000 active; AID 504720; in the data active means activation above about 50%
* marks the source's active call; other numbers are inactive results; ? = inconclusive; . = no result shown; + = active, no number. Unless noted, no stated cut-off is given here; in the data, active means inhibition above about 30%; inconclusive means no clear call, values can overlap the other calls; inactive means below that.

SMILES	Anthrax LF inh2	Autofluor counter	BoNT A protease	BoNT-F LC inh	MazEF act
O=C(CCC(=O)Nc1ccccc1Cl)NNC(=O)c1ccco1	0	2182	0	0	5
CCOC(=O)c1ccc(CSc2ncn[nH]2)o1	-11	4397	0	-7	4
Cc1ccc(C(C)C)cc1-n1nnc(-c2cccc(Cc3ccc4ccccc4c3)c2)c1C(C)O (stereo not given)	-13	4053	-1	2	-6
CCc1nc2ccc(C(=O)NCCc3ccccn3)cn2c1N(CCC(C)C)CCN(C)C	-8	2993	-1	-7	.
CC1=C(C(=O)OC2CCCC2)C(c2ccc(C)o2)C2=C(CC(c3cccs3)CC2=O)N1 (stereo not given)	-5	22029*	-1	-3	-12
Cc1ccc2nsnc2c1S(=O)(=O)NCc1cccnc1	-2	22869*	-1	-3	-7
COc1ccccc1NC(=O)CSc1nnnn1-c1ccc(C(=O)O)cc1	-3	4510	-1	-4	-16
Oc1[nH]c2ccc(Br)cc2c1N=Nc1ccc(F)cc1	18	4208	-1	?	564*
CCNC(=O)COc1ccc2ccccc2c1	-6	4284	-2	-18	6
Cc1ccc(-c2csc(=S)n2CC(=O)OCC(=O)NC(C)C(C)C)cc1 (stereo not given)	-2	16450*	0	0	0
Cc1nc(N2CCN(c3ccccc3)CC2)nc2c1C(=O)CC(C)C2 (stereo not given)	-2	21996*	1	1	-4
CC(NC(=O)Nc1ccc2c(c1)OCO2)C1CCCO1 (stereo not given)	-1	23219*	1	2	-1
N#Cc1c(-c2ccco2)nc(SCc2ccc(F)cc2)[nH]c1=O	-9	5825	0	0	6
Cc1ccc(S(=O)(=O)/N=C(\Sc2ccccc2)c2ccccc2)cc1	0	24784*	-2	-6	-14
CCCCOc1ccccc1NC(=O)CSc1nnnn1C(C)(C)C	-2	17476*	-4	-5	9
COc1ccc(-n2c(SCC(N)=O)nnc2-c2ccco2)cc1	-14	4762	-3	?	5
CCCS(=O)(=O)N1CCCC(C(=O)N2CCCCC2)C1 (stereo not given)	8	4080	-2	-7	11
O=[N+]([O-])c1ccccc1/C=N/Nc1nccnc1Cl	-2	22518*	-1	0	-4
O=C(Cc1c(F)cccc1Cl)OCC(=O)N1CCN(c2ccccc2)CC1	-3	3841	0	-2	1
CC1(C(=O)NS(=O)(=O)Cc2ccccc2)CCN1C(=O)C1(c2ccc(Cl)cc2)CCC1 (stereo not given)	0	3453	0	2	.
N#CC1=C2SCN(Cc3ccco3)CN2C(=O)CC1c1ccc(Cl)cc1 (stereo not given)	1	22500*	3	2	-2
O=C(C(Br)=Cc1ccccc1)c1ccccc1	-2	3059	0	-4	5
Cc1cccc(C(=O)NNC(=O)c2cccc(C)c2)c1	0	1825	0	-5	6
O=C(CSc1ccc2nnc(CCNC(=O)c3ccccc3)n2n1)NC1CCCC1	1	6354	-2	-2	-6
CC(=O)Nc1cccc(NC(=O)Nc2ccc(C(C)=O)cc2)c1	0	4198	-1	25	-4
SMILES	Anthrax LF inh2	Autofluor counter	BoNT A protease	BoNT-F LC inh	MazEF act
O=C(Nc1cccc(Cl)c1Cl)C1CCN(c2ncccn2)CC1	-1	22389*	-9	-12	6
CN(C(=S)Nc1ccc(F)cc1)C1(c2ccccc2Cl)CCCCC1=O (stereo not given)	1	24303*	-1	-3	-1
COc1nc(N/N=C/c2ccccc2F)nc(N2CCCCC2)n1	0	22376*	3	2	3
CC1(C)CC(=O)c2c(O)cc(OCc3ccc(Br)cc3)cc2O1	-3	22502*	2	2	-17
Cc1ccc2[nH]c(=O)c(CN(CCCN3CCOCC3)C(=O)NC3CCCCC3)cc2c1	-1	22874*	?	-2	4
COC(=O)c1ccccc1NC(=O)Cn1c(-c2nonc2N)nc2ccccc21	-6	20173*	7	7	0
COC(=O)C12CCC(C)(c3nc4ccccc4nc31)C2(C)C (stereo not given)	-9	3265	0	10	-18
CC(COc1cccc2ccccc12)CN1CCN(C)CC1 (stereo not given)	-2	24009*	-2	-6	2
Cc1ccc(NC(=O)Cn2cnc3sc(C(=O)NCc4ccco4)c(C)c3c2=O)cc1Cl	-6	21778*	4	4	-9
CC1(C)NC(=O)N(CC(O)COc2ccccc2C(=O)Nc2ccccc2)C1=O (stereo not given)	-2	23718*	-3	-6	1
CCCn1nc(-c2ccccc2)c2nc3ccccc3nc21	.	.	.	.	+
CC(C)OC(=O)/C(C#N)=C/c1ccc(-c2ccc(SC(F)F)cc2)o1	0	2472	1	-8	140*

Bioassay records (PubChem)
